Consider 21 compounds from PubChem BioAssay (EPA / NIEHS).

Test [1] can be described thus: BSK_hDFCGF_SRB: Viability Assessment in the BioMAP Diversity Plus: hDFCGF Assay (AID 2283061).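 Further: cells exposed to compound for 24 h before the read.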 The note with it: primary human foreskin fibroblasts. The method, boiled down:
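Cells were dosed with test chemical, cultured 24 h, fixed with 10% TCA, then stained with 0.1% SRB and read at 560 nm. The fibroblasts were human foreskin primary cells, and DMSO served as baseline.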

Read-out in test [2]: TIMP metallopeptidase inhibitor 1 (TIMP1), TIMP1 (gene 7076)
The test can be described thus: BSK_hDFCGF_TIMP1: BioMAP Diversity Plus: hDFCGF Assay for TIMP metallopeptidase inhibitor 1 (TIMP1) Biomarker Activity (AID 2283062). The settings on record: primary human foreskin fibroblasts; actives raise or lower the signal. The method, boiled down:
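Fibroblasts from human foreskin are treated with test chemical and harvested at 24 h. TIMP-1 is quantified by ELISA, and gain or loss of signal is scored against DMSO.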

Read-out in test [3]: Monokine induced gamma interferon (MIG), CXCL9 (gene 4283)
The test can be described thus: BSK_hDFCGF_MIG: BioMAP Diversity Plus: hDFCGF Assay for Monokine induced gamma interferon (MIG) Biomarker Activity (AID 2283063). The settings on record: primary human foreskin fibroblasts; actives raise or lower the signal. The method, boiled down:
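MIG signal, determined by ELISA, reflects 24 h chemical exposure of human skin primary fibroblasts. DMSO serves as negative control and baseline.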

Read-out in test [4]: Matrix Metallopeptidase 1 (MMP1), MMP1 (gene 4312)
Description: BSK_hDFCGF_MMP1: BioMAP Diversity Plus: hDFCGF Assay for Matrix Metallopeptidase 1 (MMP1) Biomarker Activity (AID 2283064). The note with it: primary human foreskin fibroblasts; actives raise or lower the signal. The method, boiled down: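 ELISA read-out of MMP1 from human foreskin fibroblasts (primary skin cells), 24 h post-dose. Gain or loss of signal was fitted bidirectionally versus DMSO negative control; cytotoxicity was checked by SRB in parallel cultures.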

Read-out in test [5]: Vascular cell adhesion molecule 1 (VCAM1), VCAM1 (gene 7412)
Description: BSK_hDFCGF_VCAM1: BioMAP Diversity Plus: hDFCGF Assay for Vascular cell adhesion molecule 1 (VCAM1) Biomarker Activity (AID 2283065).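 On AC50: VCAM-1 protein level quantified by ELISA after 24 h chemical exposure.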 The note with it: primary human foreskin fibroblasts; actives raise or lower the signal. The method, boiled down: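 Cells are dosed, cultured for 24 h, then VCAM-1 is quantified by ELISA; signal increases and decreases are both fitted relative to DMSO.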

Read-out in test [6]: Plasminogen activator inhibitor-1 (PAI1), SERPINE1 (gene 5054)
Description: BSK_hDFCGF_PAI1: BioMAP Diversity Plus: hDFCGF Assay for Plasminogen activator inhibitor-1 (PAI1) Biomarker Activity (AID 2283066). The note with it: primary human foreskin fibroblasts; actives raise or lower the signal. The method, boiled down:
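Fibroblasts from human foreskin were treated with test chemical. After 24 h, PAI-1 was measured by ELISA. Activity was fitted in both directions relative to DMSO.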

Read-out in test [7]: Intercellular Adhesion Molecule 1 (ICAM1), ICAM1 (gene 3383)
The test can be described thus: BSK_KF3CT_ICAM1: BioMAP Diversity Plus: KF3CT Assay for Intercellular Adhesion Molecule 1 (ICAM1) Biomarker Activity (AID 2283067). The note with it: primary human keratinocytes with fibroblasts; actives raise or lower the signal. The method, boiled down: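 Dose the keratinocyte/fibroblast co-culture, wait 24 h, measure ICAM-1 by ELISA, then fit increases or decreases against DMSO. Cytotoxicity is checked in parallel cultures by SRB total-protein staining.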

Read-out in test [8]: Interferon-gamma inducible Protein 10 (IP10), CXCL10 (gene 3627)
Description: BSK_KF3CT_IP10: BioMAP Diversity Plus: KF3CT Assay for Interferon-gamma inducible Protein 10 (IP10) Biomarker Activity (AID 2283068). The settings on record: primary human keratinocytes with fibroblasts; actives raise or lower the signal. The method, boiled down:
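Signal is secreted/surface IP-10 by ELISA in a human primary skin co-culture of keratinocytes and foreskin fibroblasts, taken 24 h post-dosing; DMSO served as negative control.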

A short description of test [9]: BSK_KF3CT_SRB: Viability Assessment in the BioMAP Diversity Plus: KF3CT Assay (AID 2283069).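 Further: total protein by sulforhodamine B staining as a cytotoxicity measure; read 24 h after compound addition; fitted for both signal gain and loss against DMSO baseline.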 The settings on record: primary human keratinocytes with fibroblasts. The method, boiled down:
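SRB read-out at 560 nm (0.1% stain, TCA-fixed cells) gauges overt cytotoxicity in a human skin keratinocyte–fibroblast co-culture 24 h post-dosing. Signal change was fitted bidirectionally relative to DMSO control.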

Read-out in test [10]: Interleukin-1 alpha (IL1a), IL1A (gene 3552)
The test can be described thus: BSK_KF3CT_IL1a: BioMAP Diversity Plus: KF3CT Assay for Interleukin-1 alpha (IL1a) Biomarker Activity (AID 2283070). The note with it: primary human keratinocytes with fibroblasts; actives raise or lower the signal. The method, boiled down:
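Primary skin co-culture (keratinocytes, foreskin fibroblasts), 24 h exposure; ELISA for IL-1a; bidirectional curve fit vs DMSO.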

Structures are written as SMILES. Active and inactive are the calls of the source. How the source made its calls: active means hit-call score of the fitted dose curve at least 0.9, where 1 is the maximum; inactive means score below 0.9.

Consider `Cc1cc(NC(=O)C(=O)O)cc(C)c1Oc1ccc(O)c2c1CCC2`, for which the result in [1], in [2], in [3], in test [4], in [5] and in test [6] was inactive. Besides, the outcome in test [7], in [8], in [9] and in test [10] was inactive.
For the compound `Cc1nc(-c2ccc3c(c2)CCN(CCC2CCC(NC(=O)/C=C/c4ccc(F)cc4)CC2)CC3)no1` (stereo unspecified), the outcome in test [1], in [2], in test [3], in [4], in [5] and in test [6] was inactive. Further, the outcome in [7], in [8], in test [9] and in [10] was inactive.
For the compound `O=c1[nH]cc(F)c(=O)[nH]1`, the result in test [1], in test [2], in test [3], in test [4], in [5] and in test [6] was inactive. Further, the outcome in test [7], in test [8], in test [9] and in test [10] was inactive.
For the compound `COc1ccc(S(=O)(=O)N2C(=O)[C@@](c3ccccc3OC)(N3C[C@H](O)C[C@H]3C(=O)N(C)C)c3cc(Cl)ccc32)c(OC)c1`, the AC50 (commonly the midpoint of the concentration-response curve, whichever way the signal moves) in test [1] was 26.5 µM (active); in [4] it was 4.5 µM (active). For the same compound, the result in test [2], in test [3], in test [5], in [6], in test [7] and in test [8] was inactive. The result in [9] and in [10] was inactive.
Consider `CCCCC(CC)COC(=O)CC(C(=O)OCC(CC)CCCC)S(=O)(=O)O` (stereo unspecified), for which the AC50 is 24.4 µM (active) in test [1]; 20 µM (active) in test [2]; 11.8 µM (active) in test [3]; 25.7 µM (active) in test [4]; 6.62 µM (active) in test [5]; 9.12 µM (active) in [6]. Moreover, the AC50 in [7] was 11.8 µM (active); in [8] it was 6.69 µM (active); in test [9], 8.47 µM (active); in test [10], 8.83 µM (active).
On to `COc1cc(-c2nc(NC(=O)c3cc4cc(C)cc(C)c4n3CC(=O)O)sc2CCC2CCCCC2)c(OC)cc1Cl`, for which the AC50 in test [1] is 0.771 µM (active); in test [2], 0.48 µM (active); in test [3], 1.62 µM (active); in test [4], 0.471 µM (active); in [5], 0.317 µM (active); in test [6], 0.442 µM (active). The half-maximal activity concentration (AC50) is 3.23 µM (active) in test [7], 1.55 µM (active) in [8], 1.64 µM (active) in [9] and 4.26 µM (active) in test [10].
With `COCCOCCOC`, the result in [1], in test [2], in test [3], in test [4], in test [5] and in [6] was inactive. For the same compound, the outcome in [7], in test [8], in test [9] and in [10] was inactive.
As for `CCCCc1ccc2c(n1)[C@@H](c1ccc(OC)cc1C[C@H](C)C(=O)O)[C@H](C(=O)O)[C@H]2c1ccc2c(c1)OCO2`, the result in test [1], in test [2], in test [3], in [4], in [5] and in test [6] was inactive. In addition, the result in test [7], in [8], in [9] and in test [10] was inactive.
On to `CCOC(=O)CCC(=O)OCC`, for which the result in [1], in [2], in [3], in test [4], in test [5] and in test [6] was inactive. Moreover, the outcome in [8], in test [9] and in test [10] was inactive.
For `CC(=O)OCCOCCOCCOC(C)=O`, the outcome in test [1], in [2], in [3], in test [4], in test [5] and in test [6] was inactive. Moreover, the outcome in test [8], in test [9] and in test [10] was inactive.
On to `COc1ccc(C)cc1N`, for which the result in [1], in test [2], in test [3], in test [4], in test [5] and in test [6] was inactive. The outcome in [8], in [9] and in test [10] was inactive.
Consider `CCCCCC(=O)O`, for which the outcome in test [1], in test [2], in test [3], in test [4], in test [5] and in [6] was inactive. The outcome in [7], in test [8], in [9] and in test [10] was inactive.
Take `Cc1ccc(C)c(O)c1C`: the outcome in test [1], in test [2], in test [3], in test [4], in [5] and in test [6] was inactive. In addition, the result in test [7], in test [8], in test [9] and in [10] was inactive.
Regarding `Cc1ccccc1Cl`, the outcome in [1], in test [2], in [3], in test [4], in test [5] and in [6] was inactive. Moreover, the result in test [7], in test [8], in [9] and in test [10] was inactive.
In the case of `Cc1ccc(Cl)cc1`, the outcome in [1], in test [2], in test [3], in test [4], in test [5] and in test [6] was inactive. The outcome in test [7], in test [8], in test [9] and in [10] was inactive.
As for `COCCOC[C@H](CC1(C(=O)NC2CCC(C(=O)O)CC2)CCCC1)C(=O)Oc1ccc2c(c1)CCC2` (stereo partly specified), the outcome in test [1], in test [2], in test [3], in [4], in test [5] and in test [6] was inactive. For the same compound, the result in [7], in [8], in test [9] and in [10] was inactive.
`CCCCCCC(=O)OCC`: the result in test [1], in test [2], in test [3], in [4], in test [5] and in [6] was inactive. Besides, the result in [7], in test [8], in [9] and in [10] was inactive.
In the case of `CC(=O)C(C)=CC1C(C)=CCCC1(C)C` (stereo unspecified), the outcome in [1], in [2], in test [3], in test [4], in [5] and in [6] was inactive. Moreover, the result in test [7], in [8], in test [9] and in [10] was inactive.
In the case of `Cc1cccc(Nc2cc(Cl)nc(SCC(=O)O)n2)c1C`, the result in test [1], in test [2], in test [3], in [4], in test [5] and in [6] was inactive. The result in [8], in test [9] and in [10] was inactive.
Regarding `Cc1ccc(C(C)C)c(O)c1`, the outcome in [1], in test [2], in [3], in test [4], in test [5] and in test [6] was inactive. In addition, the result in test [7], in [8], in [9] and in test [10] was inactive.
Turning to `CCCCCCCCCCO`, the result in test [1], in test [2], in [3], in test [4], in [5] and in test [6] was inactive. For the same compound, the outcome in [7], in test [8], in test [9] and in test [10] was inactive.
